Screening results: PubChem BioAssay, National Center for Advancing Translational Sciences (NCATS)
SARS PLP yeast: SARS-CoV PLP inhibition in yeast; Potency, µM (series often up to 32.9 µM), actives largely listed as activators; AID 485353; 0.19% of 330,000 active; S. cerevisiae expressing SARS-CoV PLpro, growth rescue; calls by dose curve; note: nearly all actives have a fitted effect of over 55% in size
AmpC no deterg: blocks E. coli AmpC beta-lactamase in detergent-free assay | P00811 | AmpC nitrocefin hydrolysis, absorbance 480 nm, 0.0001% Triton | Potency, µM (doses to about 57.1 µM), hits mostly inhibitors | 0.52% of 330,000 active | AID 485341; note: nearly all actives have a fitted effect of over 20% in size
Target sequence (P00811 whole entry, looked up): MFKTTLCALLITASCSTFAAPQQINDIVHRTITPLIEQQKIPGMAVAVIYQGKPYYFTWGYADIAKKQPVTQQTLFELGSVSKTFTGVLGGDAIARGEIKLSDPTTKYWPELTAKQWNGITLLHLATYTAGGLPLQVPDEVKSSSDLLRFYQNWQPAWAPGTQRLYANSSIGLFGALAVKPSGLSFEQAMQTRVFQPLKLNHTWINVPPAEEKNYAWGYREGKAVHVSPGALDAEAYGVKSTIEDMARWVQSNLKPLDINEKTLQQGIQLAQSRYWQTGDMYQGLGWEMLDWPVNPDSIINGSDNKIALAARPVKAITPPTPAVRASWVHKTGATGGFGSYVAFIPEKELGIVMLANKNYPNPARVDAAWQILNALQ
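AmpC (5.3 nM in the dispensed reagent) in 20 mM phosphate pH 7.0 with 0.01% (detergent screen) or 0.0001% Triton X-100 was preincubated with compounds for 15 min at room temperature. Nitrocefin was then added from an 800 uM solution, and hydrolysis was followed at 480 nm.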
TbPYK inhibitor: inhibitors of Trypanosoma brucei pyruvate kinase; Q57TT1; TbPYK enzyme, Kinase-Glo Plus ATP luminescence, 45 min; Potency, µM (highest dose often 76.8 µM), hits mostly inhibitors; 0.12% of 410,000 active; AID 624173; note: nearly all actives have a fitted effect of over 50% in size
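Readout: single end-point luminescence (Kinase-Glo Plus, 10 min). Reaction conditions were TbPYK/substrate plus 130 uM ADP, 45 min at RT, pH 7.2 TEA buffer. No-enzyme wells served as controls, and data were normalized before concentration-response fitting.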
Sm TGR inh: blocks Schistosoma mansoni thioredoxin glutathione reductase | purified TGR, DTNB reduction, TNB absorbance 405 nm | 3% of 360,000 active | Potency, µM (doses to about 114 µM), most hits filed as inhibitors | Q962Y6 | AID 485364; note: nearly all actives have a fitted effect of over 60% in size
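First, TGR (20 nM dispensed) and NADPH were mixed with compound. Second, a 15 min room-temperature incubation followed. Third, further NADPH and then DTNB were added to start the reaction. Finally, TNB absorbance was monitored kinetically.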
AmpC detergent: AmpC beta-lactamase inhibition with detergent present | P00811 | AmpC hydrolysis of nitrocefin, absorbance 480 nm, 0.01% Triton | Potency, µM (titrated, usually from 114 µM), usual class: inhibitors | 0.041% of 370,000 active | AID 485294; note: nearly all actives have a fitted effect of over 25% in size
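AmpC (5.3 nM in the dispensed reagent) in 20 mM phosphate pH 7.0 with 0.01% (detergent screen) or 0.0001% Triton X-100 was preincubated with compounds for 15 min at room temperature. Nitrocefin was then added from an 800 uM solution, and hydrolysis was followed at 480 nm.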
RE007 growth inh: less growth of the S. pombe RE007 Vpr strain; S. pombe RE007 Vpr strain, BacTiter-Glo ATP luminescence, 24 h; Potency, µM (titrated, usually from 92.2 µM), actives largely listed as inhibitors; 0.21% of 360,000 active; AID 651644; active = well fitted falling curve with a large enough effect; inconclusive = small, poorly fitted or top-dose-only effect; inactive = no such curve, though single readings can be large or run the other way; note: nearly all actives have a fitted effect of over 50% in size
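Fission yeast RE007 carrying one integrated HIV-1 vpr copy, seeded at OD 0.01 in PMG+AL medium with 23 nL pinned compound. Grown 24 h at 30 degrees; viability read by BacTiter-Glo luminescence after 5 min.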
Each line names hits and unclear results; the compound was inactive in the other large screens. This is a sample that favours compounds with a hit; in the whole collection about 3.3% have one here. Unless noted, calls come from the whole dose curve; as a rule, active = well fitted curve in the direction sought with a large enough effect; inconclusive = small, poorly fitted or top-dose-only effect, or another doubt; inactive = no such curve, though single readings can be large; an effect the other way counts as inactive or inconclusive.

c1csc(C2Nc3cccc4cccc(c34)N2)c1	Sm TGR inh 22µM
C=Cc1ccc(Cn2c(C(=O)O)c(CNCc3ccccc3)c3ccc(C)cc32)cc1	none (no result: SARS PLP yeast, AmpC no deterg, RE007 growth inh)
Cc1ccccc1OCC(=O)N/N=C/c1ccc(N2CCOCC2)o1	TbPYK inhibitor inconclusive, Sm TGR inh 7.9µM
CCC1CCCCN1CC(=O)c1c(C)[nH]c2ccccc12 (stereo not given)	Sm TGR inh 45µM
COc1ccc(CCC(=O)NCc2nc3cccnc3n2Cc2ccc(F)cc2)cc1	none (no result: SARS PLP yeast, AmpC no deterg, RE007 growth inh)
COC/C=C/C1=CC2=CC(=O)C(C)(OC(=O)c3cnc4ccccc4n3)C(=O)C2=CN1c1ccccc1 (stereo not given)	Sm TGR inh 22.4µM
CCC(=O)N1CCc2cc(Br)cc(S(=O)(=O)N3CCCC(C(=O)Nc4ccc(C)c(F)c4)C3)c21 (stereo not given)	none (no result: SARS PLP yeast, AmpC no deterg, RE007 growth inh)
CN(CC(=O)N1CCOCC1)Cc1c(Cl)cccc1NC(=O)c1ccccc1	none (no result: SARS PLP yeast, AmpC no deterg, Sm TGR inh, AmpC detergent, RE007 growth inh)
COc1cccc(C(=O)Nc2c(C(=O)NC(C)(C)C)oc3ccccc23)c1	none (no result: SARS PLP yeast, AmpC no deterg, RE007 growth inh)
Brc1cccc(C2Nc3cccc4cccc(c34)N2)c1	Sm TGR inh 11µM
CCOC(=O)/C(C#N)=C\C1=C(N2CCOCC2)CC(C)(C)OC1	Sm TGR inh 31.6µM
CCSc1nnc(NC(=O)C2Cc3ccccc3CN2C(=O)c2ccco2)s1 (stereo not given)	Sm TGR inh 31.6µM, AmpC detergent inconclusive
CC(C)c1ccc(S(=O)(=O)c2nnn3c2nc(NCCc2ccccc2)c2sccc23)cc1	none (no result: SARS PLP yeast, AmpC no deterg, RE007 growth inh)
O=C(Cc1ccc(Br)cc1)NC1CCCc2ccccc21 (stereo not given)	none
Cc1ccc(S(=O)(=O)Cc2ccc(C(=O)N3CCCCCC3)o2)cc1	Sm TGR inh 16µM, AmpC detergent inconclusive
O=C(c1ccc(Cl)cc1)[C@@H]1[C@@H]2C(=O)N(c3ccccc3)C(=O)[C@@H]2C2c3ccccc3C=NN21 (stereo not given in full)	none
CN(C)CCCn1c(-c2ccccc2)nc(=S)c2c1CCCC2	Sm TGR inh 44.7µM
CC(C)c1ccc(C2N3CC4(C)CN2CC(c2ccccc2)(C3)C4=O)cc1 (stereo not given)	none (no result: SARS PLP yeast, AmpC no deterg, RE007 growth inh)
Fc1ccc(CSc2ncnc3nc[nH]c23)cc1	AmpC no deterg 1.6µM, AmpC detergent inconclusive
CCC(=O)N1CCc2cc(S(=O)(=O)NCCC(=O)Nc3ccc(C)cc3C)ccc21	none (no result: SARS PLP yeast, AmpC no deterg, RE007 growth inh)
Nc1ccc(O)c(-c2nc3ccccc3s2)c1	none
CCOC(=O)N1CCc2c(sc(NCc3sccc3C)c2C(=O)Nc2ccccc2OCC)C1	TbPYK inhibitor inconclusive (no result: SARS PLP yeast, AmpC no deterg, RE007 growth inh)
O=C(O)CCc1ccc(-c2ccccc2)n1CC(=O)O	Sm TGR inh 35µM, AmpC detergent inconclusive
Cc1ccc(NC(=O)/C=C\C(=O)NCC(=O)O)cc1C	Sm TGR inh 1.78µM, AmpC detergent inconclusive, RE007 growth inh inconclusive
CCOc1ccc(C(=O)NC(=S)NC2CCCC2)cc1[N+](=O)[O-]	AmpC no deterg 10µM, Sm TGR inh inconclusive, AmpC detergent inconclusive
CCC(=O)N1c2ccccc2CC1C(=O)NCc1ccccc1C (stereo not given)	none (no result: SARS PLP yeast, AmpC no deterg, RE007 growth inh)
CCCCC(=O)NC(Nc1sc2c(c1C(N)=O)CCCC2)(C(=O)OCC)C(F)(F)F (stereo not given)	none
CCOC(=O)Cn1cccc1-c1nc(-c2ccc(OC)cc2)c(-c2ccc(OC)cc2)s1	none (no result: SARS PLP yeast, AmpC no deterg, Sm TGR inh, AmpC detergent, RE007 growth inh)
Oc1ccc(NCc2ccccc2OCc2ccccc2Cl)cc1	Sm TGR inh 35µM (no result: SARS PLP yeast, AmpC no deterg, RE007 growth inh)
CC1(O)CCC2C3CCC4=CC(=O)CCC4(C)C3(F)C(O)CC21C (stereo not given)	none (no result: SARS PLP yeast, AmpC no deterg, Sm TGR inh, AmpC detergent, RE007 growth inh)
COC/C=C/C1=CC2=CC(=O)C(C)(OC(=O)c3cnc4ccccc4n3)C(=O)C2=CN1C1CCCCC1 (stereo not given)	Sm TGR inh inconclusive (no result: TbPYK inhibitor, RE007 growth inh)
CCOc1cc(C(C(=O)NCC2CCCO2)N(C(=O)Cn2nnc3ccccc32)c2ccc(OC)c(OC)c2)ccc1O (stereo not given)	Sm TGR inh 32µM
